In PubChem BioAssay one finds z-score and composite z-score data, which are given here for eight molecules.

A short description of experiment [1]: E. coli DRC41 culture turbidity changes, primary screen, E. coli filamentation inducer project, strain DRC41, OD650, 48 h (AID 1152).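 Further: E. coli MC1000 strain DRC41 lacking acrAB efflux pump and sulA.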 The conditions noted are these: E. coli DRC41 (acrAB sulA), higher = more signal, called active from +8 up or from −8 down.
The nature of experiment [2]: small-molecule binders of probe aLefty1, primary screen, biochemical, small-molecule microarray, 635/667 nm fluorescence (AID 1153).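 Further: score merges spot fluorescence with signal-to-noise ratio from the scanned slide images.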 The settings on record: higher = more signal.
Experiment [3] can be described thus: PSAC antagonists in infected red cells, primary screen, cell-based, P. falciparum Indochina, OD700, 1 h (AID 1154). The settings on record: P. falciparum Indochina infected RBC osmotic lysis, higher = more signal, called active from +8 up or from −8 down.
A short description of experiment [4]: PSAC antagonists in infected red cells, primary screen, cell-based, P. falciparum Indochina, OD700, 2 h (AID 1155).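 Further: lysis reports solute entry through the parasite surface anion channel PSAC; channel blockers reduce lysis of infected cells.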 The settings on record: P. falciparum Indochina infected erythrocytes, osmotic lysis OD700; higher = more signal, called active from +8 up or from −8 down.
The nature of experiment [5]: osmotic lysis modulators in infected erythrocytes, primary screen, PSAC antagonist project, cell-based, P. falciparum Indochina, OD700, 3 h (AID 1156). The conditions noted are these: higher = more signal, called active from +8 up or from −8 down.
Experiment [6] is described as follows: PSAC antagonists in infected red cells, primary screen, cell-based, P. falciparum Indochina, OD700, 18 h (AID 1157). The conditions noted are these: P. falciparum Indochina infected erythrocytes, osmotic lysis OD700, 18 h; higher = more signal, called active from +8 up or from −8 down.
Experiment [7] is described as follows: modulators of S6 phosphorylation in cells, primary screen, cell-based, A549, cytoblot, luminescence, serum-stimulated (AID 1158).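 Further: serum-stimulated A549 lung adenocarcinoma cells; signal is phosphorylated S6 detected by cytoblot immunostaining with HRP secondary.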 The settings on record: A549 phospho-S6 cytoblot, 5 h, higher = more signal.
Experiment [8] deals with NADPH oxidase 2 (Homo sapiens) (UniProt P04839). Briefly: NOX2-dependent H2O2 signal modulators, primary screen, NOX inhibitor project, cell-based, HEK293-NOX2, PMA-stimulated, Amplex Red fluorescence (AID 1159). Further: test concentration not given here. The settings on record: 45 min, higher = more signal, called active from +8 up or from −8 down.
Experiment [9] has as its target NADPH oxidase 4 (Homo sapiens) (UniProt Q9NPH5). Briefly: NOX4-dependent H2O2 signal modulators, primary screen, NOX inhibitor project, cell-based, HEK293-NOX4, tetracycline-induced, Amplex Red fluorescence (AID 1160). The conditions noted are these: 45 min, higher = more signal, called active from +8 up or from −8 down.
Experiment [10] concerns the target NADPH oxidase 5 (Homo sapiens) (UniProt Q96PH1). Briefly: NOX5-dependent H2O2 signal modulators, primary screen, NOX inhibitor project, cell-based, HEK293-NOX5, Amplex Red fluorescence (AID 1161). The settings on record: HEK293-NOX5, ionomycin, 45 min, higher = more signal.

SMILES strings stand for the structures. Several values for one entry are separate records, joined by “and”; a condition that tells them apart may be missing. Equal entries are not always repeated. Activity calls are given as the source filed them.

NADPH oxidase 4 (Homo sapiens), sequence (Q9NPH5 whole entry, looked up): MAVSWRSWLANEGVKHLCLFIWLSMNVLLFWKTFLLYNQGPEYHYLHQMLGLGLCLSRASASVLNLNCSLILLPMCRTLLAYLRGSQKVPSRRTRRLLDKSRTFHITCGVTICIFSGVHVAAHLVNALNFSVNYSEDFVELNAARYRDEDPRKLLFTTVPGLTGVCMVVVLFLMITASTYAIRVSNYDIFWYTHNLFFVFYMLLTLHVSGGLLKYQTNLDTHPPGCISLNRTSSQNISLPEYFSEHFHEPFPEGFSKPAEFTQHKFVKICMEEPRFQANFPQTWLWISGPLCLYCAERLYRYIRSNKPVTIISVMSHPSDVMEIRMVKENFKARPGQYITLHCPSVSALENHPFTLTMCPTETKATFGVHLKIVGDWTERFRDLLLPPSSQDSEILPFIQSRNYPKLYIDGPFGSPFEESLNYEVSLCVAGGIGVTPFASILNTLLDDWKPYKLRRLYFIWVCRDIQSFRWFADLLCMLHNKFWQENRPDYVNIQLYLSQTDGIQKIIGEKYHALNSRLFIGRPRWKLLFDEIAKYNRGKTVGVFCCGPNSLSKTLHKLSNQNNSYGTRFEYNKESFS
NADPH oxidase 5 (Homo sapiens), sequence (Q96PH1 whole entry, looked up): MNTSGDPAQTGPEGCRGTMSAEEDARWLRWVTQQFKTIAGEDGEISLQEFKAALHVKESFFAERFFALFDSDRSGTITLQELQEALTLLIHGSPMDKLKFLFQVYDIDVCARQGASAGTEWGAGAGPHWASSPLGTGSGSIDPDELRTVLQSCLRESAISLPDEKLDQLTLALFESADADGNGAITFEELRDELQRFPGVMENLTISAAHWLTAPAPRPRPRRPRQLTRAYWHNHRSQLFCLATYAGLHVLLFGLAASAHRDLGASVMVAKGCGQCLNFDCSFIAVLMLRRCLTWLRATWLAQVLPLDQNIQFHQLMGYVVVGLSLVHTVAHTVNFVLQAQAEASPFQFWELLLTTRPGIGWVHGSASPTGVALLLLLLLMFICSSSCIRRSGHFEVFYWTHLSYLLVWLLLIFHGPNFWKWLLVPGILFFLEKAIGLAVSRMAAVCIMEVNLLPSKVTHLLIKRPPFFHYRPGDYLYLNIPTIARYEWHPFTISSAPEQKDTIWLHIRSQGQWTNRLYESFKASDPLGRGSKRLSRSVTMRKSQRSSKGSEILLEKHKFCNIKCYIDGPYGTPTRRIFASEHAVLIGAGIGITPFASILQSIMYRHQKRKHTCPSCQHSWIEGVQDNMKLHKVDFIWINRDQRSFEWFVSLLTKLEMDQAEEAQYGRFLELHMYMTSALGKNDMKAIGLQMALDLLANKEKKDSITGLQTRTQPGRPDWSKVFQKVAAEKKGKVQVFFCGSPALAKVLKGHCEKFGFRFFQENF
NADPH oxidase 2 (Homo sapiens), sequence (P04839 whole entry, looked up): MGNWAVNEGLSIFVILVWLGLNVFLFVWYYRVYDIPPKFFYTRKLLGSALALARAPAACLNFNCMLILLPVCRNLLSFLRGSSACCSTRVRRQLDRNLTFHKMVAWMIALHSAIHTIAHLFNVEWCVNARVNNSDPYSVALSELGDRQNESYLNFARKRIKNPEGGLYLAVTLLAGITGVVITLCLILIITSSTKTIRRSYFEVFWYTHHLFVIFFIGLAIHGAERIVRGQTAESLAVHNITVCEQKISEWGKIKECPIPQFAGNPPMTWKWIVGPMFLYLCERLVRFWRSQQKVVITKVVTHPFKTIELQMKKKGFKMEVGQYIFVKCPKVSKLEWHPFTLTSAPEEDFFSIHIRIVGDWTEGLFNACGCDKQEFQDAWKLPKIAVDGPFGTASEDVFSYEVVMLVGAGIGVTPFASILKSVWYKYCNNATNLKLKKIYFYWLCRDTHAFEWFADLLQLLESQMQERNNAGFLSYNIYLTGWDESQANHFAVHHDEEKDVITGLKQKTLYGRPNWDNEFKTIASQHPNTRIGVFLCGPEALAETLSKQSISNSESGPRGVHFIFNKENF

As for `CCCC[C@@H]1CN2[C@H](c3ccc(Br)cc3)[C@@H](C)CC[C@H]2C(=O)O1`, the z-score was 0.469 (inactive) and -0.0124 (inactive) in experiment [1]; 1.56 (inactive) and 1.12 (inactive) in [3]; 0.395 (inactive) and 0.586 (inactive) in [4]; 1.2 (inactive) and -0.241 (inactive) in experiment [5]; 0.492 (inactive) and 0.318 (inactive) in [6]; 0.57 and -0.262 in experiment [7]. Further, the z-score in [8] is 0.203 (inactive) and -0.527 (inactive); in experiment [9] it was 0.332 (inactive) and -0.0635 (inactive); in [10] it was -0.884 and -1.79. The composite z-score in experiment [2] was -0.308 and -0.0132.

As to `CO[C@H]1COC(=O)CC=C[C@@H](C)COC(=O)[C@H](CCSC)NC(=O)CC=C[C@@H]1C`, the z-score is -0.949 (inactive) and -0.0368 (inactive) in [1]; -0.304 (inactive) and 0.171 (inactive) in experiment [3]; -0.237 (inactive) and 0.588 (inactive) in [4]; -0.425 (inactive) and -0.189 (inactive) in experiment [5]; 0.256 (inactive) and -0.0409 (inactive) in experiment [6]; 0.676 and 0.163 in experiment [7]. Further, the z-score in experiment [8] was 1.07 (inactive) and -1.99 (inactive); in experiment [9], -0.824 (inactive) and 0.413 (inactive); in experiment [10], -0.812 and -0.479. Moreover, the composite z-score in experiment [2] is -0.188 and 0.32.

For `C=CCN(C(=O)C(c1cccs1)N(C(=O)/C=C\C(=O)O)c1ccc(CCO)cc1)C(C)(C)C` (stereo not given), the z-score was 0.381 (inactive) and -0.0974 (inactive) in experiment [1]; -0.274 (inactive) and -0.322 (inactive) in [3]; -0.432 (inactive) and 0.0511 (inactive) in [4]; -0.518 (inactive) and -0.338 (inactive) in experiment [5]; 0.0097 (inactive) and 0.232 (inactive) in experiment [6]; 1.36 and 0.123 in [7]. Further, the z-score is 0.0507 (inactive) and 0.27 (inactive) in [8]; -0.86 (inactive) and -0.783 (inactive) in experiment [9]; 0.274 and 0.335 in experiment [10]. In addition, the composite z-score in experiment [2] was -0.134 and 0.0355.

With `CCOC(=O)C[C@H]1[C@H](OC(=O)c2ccccc2-c2ccccc2)[C@@H](NC(=O)Cc2ccc(OC)cc2)c2cc(OCCCO)ccc2N1C(=O)Cc1ccc(OC)cc1`, the z-score is 2.52 (inactive) and -0.448 (inactive) in experiment [1]; 2.32 (inactive) and 2.14 (inactive) in [3]; -0.672 (inactive) and 0.269 (inactive) in [4]; 0.308 (inactive) and -0.142 (inactive) in [5]; -1.18 (inactive) and 0.255 (inactive) in [6]; 0.551 and -0.0127 in [7]. Also, the z-score in experiment [8] was 1.61 (inactive) and 0.265 (inactive); in experiment [9] it was -0.904 (inactive) and 0.828 (inactive); in experiment [10] it was 1.79 and 0.274. Also, the composite z-score in [2] was 0.349 and -0.0601.

Consider `CC(CO)N1C(=O)[C@@H]2C3C(=O)OCCC=C[C@H]3OC23C=CCN(Cc2ccccc2)C(=O)[C@@H]13` (stereo not given in full), for which the z-score in experiment [1] is 0.697 (inactive) and 0.925 (inactive); in experiment [3] it was 3.31 (inactive) and 0.464 (inactive); in [4] it was 1.11 (inactive) and 0.0933 (inactive); in [5], 1.21 (inactive) and 1.05 (inactive); in experiment [6], 0.403 (inactive) and 0.258 (inactive); in experiment [7] it was -0.388 and -0.526. Moreover, the z-score in experiment [8] was 1.26 (inactive) and 1.71 (inactive); in experiment [9] it was 1.09 (inactive) and -0.409 (inactive); in experiment [10], 2.15 and 2.85. Besides, the composite z-score in experiment [2] was -0.0162 and 0.132.

Turning to `C=C[C@@H](OC)[C@H](O)c1ccc(OCCO)cc1`, the z-score was -0.368 (inactive) and 2.73 (inactive) in experiment [1]; -0.167 (inactive) and 1.57 (inactive) in [3]; 0.139 (inactive) and -0.317 (inactive) in [4]; -0.123 (inactive) and -0.29 (inactive) in experiment [5]; 0.278 (inactive) and -0.993 (inactive) in [6]; -0.424 and 2.8 in experiment [7]. Moreover, the z-score is -0.394 (inactive) and -0.426 (inactive) in [8]; -0.164 (inactive) and -0.249 (inactive) in experiment [9]; -0.743 and -1.57 in experiment [10]. The composite z-score in [2] is -0.0984 and -0.53.

Turning to `CCC[C@@H]1C[C@@]1(CCC)[C@@H](NC(=O)c1ccc(-c2ccccc2)cc1)c1cccc(Cl)c1`, the z-score in experiment [1] was -2.52 (inactive) and -0.473 (inactive); in [3] it was 2.33 (inactive) and 6.65 (inactive); in [4], 0.011 (inactive) and 0.853 (inactive); in [5] it was 0.364 (inactive) and 0.0717 (inactive); in experiment [6], 0.446 (inactive) and 0.691 (inactive); in experiment [7] it was -0.366 and -0.0422. For the same molecule, the z-score is -1.8 (inactive) and -1.74 (inactive) in experiment [8]; -2.39 (inactive) and -5.23 (inactive) in experiment [9]; -1.31 and -1.93 in experiment [10]. Besides, the composite z-score in experiment [2] was 2.19 and 0.345.

For `C=CCN(C(=O)C1N(c2ccc(CCO)cc2)C(=O)C2C(C(=O)O)C3C=CC21O3)c1ccc(OC)cc1` (stereo not given), the z-score in experiment [1] is -0.0883 (inactive) and 1.76 (inactive); in experiment [3], 2.34 (inactive) and 0.289 (inactive); in [4], 0.752 (inactive) and -0.136 (inactive); in experiment [5] it was -0.0787 (inactive) and -0.0798 (inactive); in [6], 0.258 (inactive) and 0.284 (inactive); in experiment [7], 0.0631 and 2.4. Moreover, the z-score was 1.27 (inactive) and -0.00582 (inactive) in [8]; -1.05 (inactive) and -0.234 (inactive) in experiment [9]; 2.64 and -0.701 in [10]. Further, the composite z-score in experiment [2] is -0.147 and -0.216.
